The values below come from PubChem BioAssay (NCI).

Test systems include NCI-H23 lung; NCI-H226 lung; NCI-H322M lung; HOP-62 NSCLC; NCI-H460 lung; HOP-92 NSCLC; NCI-H522 lung; A549/ATCC NSCLC; COLO 205 colon; DU-145 prostate; K-562 leukemia; MALME-3M melanoma; MDA-MB-231 breast; RXF 393 renal; SF-268 CNS; SF-295 CNS; SF-539 CNS; UACC-257 melanoma; M14 melanoma; 786-0 renal.
Common to all, as to assay: NCI-60 one-dose screen, 48 h (100 = growth as untreated, 0 = no growth, -100 = all killed)
Common to all, as to details: 10 µM unless noted

About 83,000 compounds went through this panel and 20% of them were active in at least one assay; those are over-represented in the sample as a whole.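 A percent growth of 40 corresponds to 60% growth inhibition; 0 means no net growth; -100 means all cells died. Active threshold: below 10.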 A number with no mark means an inactive call. Active and inactive are the calls of the source.

In the case of `CC(=O)O[C@@H]1C2CCC3C(CC[C@@]4(C)C3CC[C@@H]4C(C)N(C)C)[C@@]2(C)CC[C@@H]1NC(=O)C=C(C)C` (some centres undefined), the growth in the assay with NCI-H23 lung was 33.9%; with NCI-H226 lung, 64.7%; in the assay with NCI-H322M lung, 13.1%; with HOP-62 NSCLC, -26.1% (active); in the assay on NCI-H460 lung it was -48.6% (active); with HOP-92 NSCLC, 24.4%. Moreover, the growth is 65.7% in the assay with NCI-H522 lung; 32.3% with A549/ATCC NSCLC; -82.8% (active) in the assay with COLO 205 colon; 51.4% in the assay on DU-145 prostate; 2.24% (active) in the assay with K-562 leukemia; -59.4% (active) in the assay on MALME-3M melanoma. Besides, the growth in the assay with MDA-MB-231 breast is -10.3% (active); in the assay on RXF 393 renal it was -51.5% (active); in the assay with SF-268 CNS, -23.4% (active); with SF-295 CNS, -15.3% (active); in the assay on SF-539 CNS it was -52.7% (active); with UACC-257 melanoma, -40.9% (active). In the assay with M14 melanoma, the growth is -44.4% (active).

For the compound `COc1cc(OC)cc(C(=O)C[n+]2cccc3cc[nH]c32)c1`, the growth in the assay with NCI-H23 lung is 94.7%; in the assay with NCI-H226 lung, 94.2%; in the assay with NCI-H322M lung, 93.1%; in the assay with HOP-62 NSCLC, 99.1%; in the assay with NCI-H460 lung, 101%; in the assay with HOP-92 NSCLC it was 88.9%. The growth in the assay on NCI-H522 lung is 93%; in the assay with A549/ATCC NSCLC it was 97.6%; in the assay with COLO 205 colon it was 107%; with DU-145 prostate, 115%; in the assay with K-562 leukemia, 98%; in the assay with MALME-3M melanoma, 99.1%. Moreover, the growth with MDA-MB-231 breast was 98.4%; with RXF 393 renal, 83.8%; in the assay with SF-268 CNS, 97%; with SF-295 CNS, 101%; in the assay with SF-539 CNS it was 101%; in the assay on UACC-257 melanoma it was -43.7% (active). In addition, the growth with M14 melanoma was 96.3%.

In the case of `CCN(CC)CCOc1ccc(NC(=O)C(C(C)C)N2C(=O)/C(=C/c3ccc(Br)cc3)SC2=S)cc1` (centres undefined), the growth was 94.6% in the assay on NCI-H23 lung; 90% with NCI-H226 lung; 99.8% with NCI-H322M lung; 104% in the assay with HOP-62 NSCLC; 16.2% with NCI-H460 lung; 78.8% in the assay with HOP-92 NSCLC. For the same compound, the growth was 96.3% in the assay on NCI-H522 lung; 16.6% in the assay on A549/ATCC NSCLC; 92.1% in the assay on COLO 205 colon; 73% in the assay with DU-145 prostate; -64.8% (active) in the assay on K-562 leukemia; -34.4% (active) with MALME-3M melanoma. Moreover, the growth with MDA-MB-231 breast was 50.7%; in the assay on RXF 393 renal it was 71.6%; with SF-268 CNS, 76.6%; in the assay with SF-295 CNS, 101%; with SF-539 CNS it was 88.2%; in the assay with UACC-257 melanoma it was 93.5%. For the same compound, the growth in the assay with M14 melanoma is 75.8%.

For `CCOC(=O)c1nc2c3ccccc3ccn2c1C(=O)OCC`, the growth in the assay with NCI-H23 lung is 96.9%; with NCI-H226 lung it was 97.2%; with NCI-H322M lung it was 95.1%; in the assay on HOP-62 NSCLC it was 102%; in the assay with NCI-H460 lung, 118%; in the assay on HOP-92 NSCLC, 103%. Further, the growth in the assay on NCI-H522 lung was 88.3%; with A549/ATCC NSCLC, 103%; in the assay with COLO 205 colon it was 109%; in the assay with DU-145 prostate it was 92.1%; in the assay on K-562 leukemia, 99.1%; in the assay on MALME-3M melanoma, 103%. Also, the growth with MDA-MB-231 breast was 98.2%; in the assay with RXF 393 renal it was 103%; in the assay on SF-268 CNS it was 89%; in the assay on SF-295 CNS, 104%; in the assay on SF-539 CNS, 99.9%; with UACC-257 melanoma it was 126%. For the same compound, in the assay with M14 melanoma, the growth is 121%.

Regarding `Oc1c(Cl)cc(Cl)c(Cl)c1CNCCNCc1c(O)c(Cl)cc(Cl)c1Cl`, the growth is 24.7% with NCI-H23 lung; 56.2% in the assay on NCI-H226 lung; 21.8% with NCI-H322M lung; 25% with HOP-62 NSCLC; 13% in the assay on NCI-H460 lung; 27.8% in the assay on HOP-92 NSCLC. Besides, the growth with NCI-H522 lung was 14.9%; with A549/ATCC NSCLC it was 13.4%; with COLO 205 colon, 13.3%; with DU-145 prostate, 45.9%; with K-562 leukemia it was 10.3%; with MALME-3M melanoma, 13.4%. Also, the growth was 35.5% with MDA-MB-231 breast; 28.2% in the assay with RXF 393 renal; 25% in the assay on SF-268 CNS; 18.3% in the assay with SF-295 CNS; -9.34% (active) in the assay on SF-539 CNS; 4.63% (active) with UACC-257 melanoma. In the assay with M14 melanoma, the growth is 20.3%.

For `CN(C)CCC(=O)c1ccc([N+](=O)[O-])cc1`, the growth in the assay with NCI-H23 lung was 109%; in the assay with NCI-H226 lung, 94.8%; in the assay with NCI-H322M lung, 104%; with HOP-62 NSCLC it was 98.6%; in the assay with NCI-H460 lung, 107%; in the assay with HOP-92 NSCLC, 89.2%. The growth is -23% (active) in the assay with NCI-H522 lung; 109% with A549/ATCC NSCLC; 107% in the assay on COLO 205 colon; 108% in the assay with DU-145 prostate; 114% in the assay on K-562 leukemia; 104% with MALME-3M melanoma. Also, the growth was 100% in the assay with MDA-MB-231 breast; 108% in the assay with RXF 393 renal; 112% in the assay on SF-268 CNS; 103% with SF-295 CNS; 96.4% with SF-539 CNS; 108% in the assay with UACC-257 melanoma. Besides, the growth in the assay on M14 melanoma is 102%.

Turning to `C=C(C)[C@@H]1CC[C@]2(C(=O)N[C@@H](Cc3ccccc3)C(=O)OC)CC[C@]3(C)[C@H](CC[C@@H]4[C@@]5(C)CCC(=O)C(C)(C)[C@@H]5CC[C@]43C)[C@@H]12`, the growth with NCI-H23 lung is 86.7%; in the assay with NCI-H226 lung, 94.6%; with NCI-H322M lung, 93.4%; in the assay on HOP-62 NSCLC, 94%; with NCI-H460 lung, 81.3%; with HOP-92 NSCLC, 57.6%. Moreover, the growth in the assay on NCI-H522 lung was 79.7%; with A549/ATCC NSCLC, 79%; in the assay on 786-0 renal, 85.8%; in the assay with DU-145 prostate it was 92.7%; in the assay with MALME-3M melanoma, 102%; in the assay on MDA-MB-231 breast, 102%. Further, the growth is 101% with RXF 393 renal; 78% with SF-268 CNS; 78.8% in the assay with SF-295 CNS; 93.7% in the assay with SF-539 CNS; 104% with UACC-257 melanoma; 87.8% with M14 melanoma.

Regarding `O=C(Nc1ccc(NC(=O)c2cc(=O)[nH]c3ccccc23)cc1)Nc1cccc(Cl)c1`, the growth in the assay on NCI-H23 lung is 87.9%; in the assay on NCI-H226 lung it was 70%; with NCI-H322M lung, 80.2%; in the assay with HOP-62 NSCLC it was 66.2%; in the assay with NCI-H460 lung, 86.3%; with HOP-92 NSCLC it was 81.1%. Further, the growth is 84.6% with NCI-H522 lung; 93.5% in the assay with A549/ATCC NSCLC; 98.3% with 786-0 renal; 105% in the assay with DU-145 prostate; 83.5% in the assay on K-562 leukemia; 90% in the assay on MALME-3M melanoma. For the same compound, the growth in the assay on MDA-MB-231 breast was 78.7%; with RXF 393 renal it was 95.3%; with SF-268 CNS, 65.3%; in the assay with SF-295 CNS, 95.3%; with SF-539 CNS it was 84.1%; with UACC-257 melanoma, 98.2%. The growth in the assay with M14 melanoma was 93%.

For the compound `COc1ccc(/C=C/c2nc(Nc3ccc(Cl)cc3)c3ccccc3n2)cc1`, the growth in the assay with NCI-H23 lung was 73.1%; in the assay on NCI-H226 lung, 71.1%; in the assay on NCI-H322M lung, 44.3%; in the assay with HOP-62 NSCLC, 69%; in the assay on NCI-H460 lung it was 18.2%; in the assay with HOP-92 NSCLC, 63.5%. The growth is 69.3% in the assay on NCI-H522 lung; 35% in the assay on A549/ATCC NSCLC; 36.9% with 786-0 renal; 50.2% in the assay with DU-145 prostate; 94.6% with MALME-3M melanoma; 38.2% in the assay with MDA-MB-231 breast. Moreover, the growth is 56.6% in the assay with RXF 393 renal; 54.3% in the assay on SF-268 CNS; 72.6% in the assay on SF-295 CNS; 90.9% in the assay with SF-539 CNS; 92.2% in the assay on UACC-257 melanoma; 34.3% with M14 melanoma.
